Test results: PubChem BioAssay AID889 (National Center for Advancing Translational Sciences (NCATS), 2007)
The whole screen tested about 75,000 compounds, of which about 15 (0.02%) were called active. Not shown: some 3% with an inconclusive outcome. The sample as a whole holds a higher share of actives than the screen did. Unmarked numbers belong to inactive results. The call rests on the fitted dose curve; in most records, active means well fitted inhibition curve with a large enough effect in the main read-out, with a control signal flat (not every such curve was filed as active); inconclusive means small, poorly fitted or top-dose-only effect, or a change in a side signal; inactive means flat fitted curve, though single readings scatter. Square brackets hold non-standard residues; d marks the D form. Side chains are listed from the residue outwards. Peptide text beside a SMILES is read from it. * marks the point of attachment. X1 = CCC(C)C(N)C1=NC(C(=O)*)CS1; Orn = NCCC[CH](N)C(=O)O

Target: Caspase-7 (Homo sapiens) (UniProt P55210)
Sequence (P55210 24-198 limits assumed): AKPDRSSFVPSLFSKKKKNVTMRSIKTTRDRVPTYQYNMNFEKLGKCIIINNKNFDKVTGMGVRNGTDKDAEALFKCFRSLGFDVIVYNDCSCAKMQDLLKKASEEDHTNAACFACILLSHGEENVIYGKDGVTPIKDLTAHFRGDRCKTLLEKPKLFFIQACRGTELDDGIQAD
Sequence (P55210 207-303 limits assumed): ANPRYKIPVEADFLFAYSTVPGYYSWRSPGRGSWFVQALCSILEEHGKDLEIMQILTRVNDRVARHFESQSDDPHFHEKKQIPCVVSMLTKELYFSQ
Experiment: qHTS Assay for Allosteric/Competitive Inhibitors of Caspase-7; on activity change, negative = inhibition: % of control where 0% means no effect
Settings: recombinant caspase-7, Ac-DEVD-AFC fluorescence rate; series mostly up to 57.5 µM; activity change, negative = inhibition: at the top concentration
Excerpt: NIH Molecular Libraries Screening Centers Network [MLSCN]
NIH Chemical Genomics Center [NCGC]
PI Name: Dr. James Wells,
Dr. Enrique Perez-Paya, Dr.Janice Williams, Dr. Dennis Wolan, a person
The caspases (Cysteine Aspartyl Protease) comprise a related family of 14 dimeric proteases that are critical mediators of apoptosis (programmed cell death) and inflammation. The caspases represent an important class of drug targets for stroke, ischemia, cancer and inflammatory diseases. […] One goal of this project was to identify compounds that act as allosteric inhibitors via stabilizing the procaspase form of the enzyme. Previous work in Well's laboratory has shown that such allosteric inhibitors can be identified and these act by binding at the dimer interface of enzyme (Hardy, Lam et al., 2004).
The biochemical assay was configured using purified caspase 7 at a high enzyme concentration to promote formation of the homodimers and thus facilitate the identification of allosteric inhibitors. The overall goal was to identify reversible inhibitors with better drug-like properties than the currently available set of aspartyl-containing peptidomimetics that covalently bind the active site. Caspase 7 was assayed using the profluorescent substrate Ac-DEVD-AFC. After initiation of the assay with substrate the plates were rapidly read using an automated robotic system (Kalypsys, Inc.) to maintain consistent timing. A kinetic mode of detection was used where the initial rate was collected (estimated final product formation was ~10%). Compounds were screened as a concentration-titration series that ranged from 57 uM to 0.7 nM. Below is the protocol used for caspase 7.
NCGC Assay Protocol Summary:
Caspase 7 was prepared in buffer (50 mM HEPES pH 7.5, 50 mM KCl, 200 mM NaCl, 10 mM DTT, 0.1% CHAPS) at a concentration of 66.6 nM and 3 uL was dispensed to all wells using black solid Kalypsys 1536-well plates. 20 nL of DMSO containing compounds was added using a pin-tool (Kalypsys Inc.) to columns 5-48. Then 20 nL of DMSO solution from a control plate was added to columns 1-4. Controls were: Column 1, 16 point titration with each concentration in duplicate (1:1 dilutions in DMSO; final starting concentration was 57 uM) of the caspase 7 inhibitor Ac-DEVD-CHO (Alexis Biochemicals); Column 2, a 16 point titration with each concentration in duplicate of the free AFC fluorophore prepared in DMSO (Alexis Biochemicals), final starting was 40 uM; Column 3 neutral (DMSO only) control; Column 4: DMSO alone, to serve as a negative control (no substrate was added). Then 1 uL of 20 uM the substrate Ac-DEVD-AFC (Alexis Biochemicals) prepared in the same buffer was dispensed to all wells except columns 2 and 4 and the plates were immediately transferred (< 1 min) to the Viewlux. The plates were then exposed using 405 nm excitation/520 nm emission filters for 4 sec and read at 20 sec intervals for 3 min. Final enzyme concentration was 50 nM and the final substrate concentration was 5 uM.
Concentration-response curves were fitted to the data calculated from slope of the linear regression of fluorescent intensity versus time (the rate). The concentration-effect curves were then classified based on curve quality (r2), response magnitude and degree of measured activity. […] Inconclusive compounds had appreciable concentration-dependent effects on both the measured rate and the interpolated basal fluorescence intensity at the start of the reaction but where the basal fluorescent intensity was marginal (e.g. < 10-fold). Inconclusive compounds also encompass highly fluorescent compounds (>100-fold increases in fluorescent intensities values relative to controls) where artificial concentration-dependent decreases in the rate occurred at high compound concentrations due to fluorescent interferences.
Keywords: Caspase 7, proteases, profluorescent, MLSMR, MLSCN, NIH Roadmap, qHTS, NCGC
Potency means the concentration at half of the fitted maximal effect.

| Structure (SMILES) | activity change, negative = inhibition | Potency |
| --- | --- | --- |
| COc1ccc(S(=O)(=O)N2CCCC2)c(C)c1C | -0.0387% |  |
| COc1ccc(-c2cc(C(=O)NC(C(=O)O)C(C)C)c(C)o2)cc1OC (stereo not given) | 0.0406% |  |
| COC(=O)[C@@H]1C[C@H]2CC[C@H](O)C[C@H]2N1Cc1ccc(N2CCN(C)CC2)cc1 | -1.78% |  |
| CC[C@@H]1Cc2cc(O)ccc2C2=C1c1ccc(O)cc1C[C@H]2CC | -8.12% |  |
| CCOC(=O)N1CCN(C(=O)CNC(=O)Cc2ccc(Cl)cc2)CC1 | -4.36% |  |
| Cc1ccc2nc(S(=O)(=O)O)[nH]c2c1 | -1.75% |  |
| Oc1ccc(O)c2c(O)cccc12 | -27.9% |  |
| O=C(CSc1nc2ncccc2[nH]1)Nc1ccc2c(c1)OCCO2 | 0.658% |  |
| CCC(C)C(N)C1=NC(C(=O)NC(CC(C)C)C(=O)NC(CCC(=O)O)C(=O)NC(C(=O)NCCCCC2NC(=O)C(CC(N)=O)NC(=O)C(CC(=O)O)NC(=O)C(Cc3cnc[nH]3)NC(=O)C(Cc3ccccc3)NC(=O)C(C(C)CC)NC(=O)C(CCCN)NC2=O)C(C)CC)CS1 (stereo not drawn) (cyclo(DNK([Ile-Glu-Leu-X1])[Orn]IFH); configuration not given here) | -1.11% |  |
| CC1(C)OC2CO[C@]3(COS(N)(=O)=O)OC(C)(C)OC3C2O1 (stereo not given in full) | -0.982% |  |
| COc1cc(OC)c2c(c1Cl)OC1(C2=O)C(O)=CC(=O)CC1C (stereo not given) | inactive |  |
| CCCCOC(=O)CNc1nnc(SCC(=O)OCC)[nH]c1=O | 0.456% |  |
| CC(C)=CCC/C(C)=C/CO/N=C1/C[C@@H](O)[C@@H](O)[C@@H]2[C@@H]3C(=O)N(C(C)(C)C)C(=O)[C@H]3CC[C@H]12 | 0.517% [at 11.5 µM] |  |
| Cc1ccc(CNC(=O)C2CCCN(S(C)(=O)=O)C2)cc1 (stereo not given) | -4.02% |  |
| CC(=O)Nc1ccc(NC(=O)CN2CCCC(C)C2)c(Cl)c1 (stereo not given) | -0.338% |  |
| CN1CCCC1CCO[C@@](C)(c1ccccc1)c1ccc(Cl)cc1 (stereo not given in full) | -1.39% |  |
| O=C1OC(C(O)CO)C(O)=C1O (stereo not given) | 1.71% |  |
| CCC(CCC(C)C1CCC2C3CC=C4CC(O)CC[C@@]4(C)C3CC[C@@]12C)C(C)C (stereo not given in full) | 0.256% |  |
| CC1(C)OC2CC(=O)OC[C@@]23C1CC(=O)[C@]1(C)C3CC[C@@]2(C)C(c3ccoc3)OC(=O)C3O[C@@]321 (stereo not given in full) | -1.5% |  |
| C=CCC(NCCCO)c1cccc(OC)c1OC (stereo not given) | -1.48% |  |
| CC1CCc2c(sc(NC(=O)c3ccc(Cn4cc(Br)cn4)o3)c2C(N)=O)C1 (stereo not given) | -12.6% |  |
| O=C(O)c1ccc(Cl)c(S(=O)(=O)Nc2ccccc2Cl)c1 | -0.369% |  |
| CCCN1[C@H](C(=O)OC)C[C@@]2(O)[C@@H](O)[C@@H](O)[C@@H](O)C[C@@H]12 | -1.49% |  |
| COc1cccc(OC)c1C(=O)Nc1nnc(C(C)C)s1 | 0.483% |  |
| O=C(NCc1ccccn1)c1ccc2nc(-c3ccco3)c(-c3ccco3)nc2c1 |  | 25.1 µM (active) |

| Structure (SMILES) | activity change, negative = inhibition | Potency |
| --- | --- | --- |
| Cn1c(Cc2csc(N)n2)nnc1SC/C=C/c1ccccc1 | -17.5% |  |
| CCc1ccc(CCC(=O)Nc2ccc(S(N)(=O)=O)cc2)o1 | 0.82% |  |
| Cc1cccn2c(=O)c3cc(C(=O)NCc4ccccn4)n(C)c3nc12 | 0.28% |  |
| Cc1nc2cc(-c3ccc(F)cc3)nn2c(N2CCOCC2)c1C | -1.05% |  |
| O=C(Nc1cccc(-c2nnc(-c3ccccc3)o2)c1)C1CCCO1 (stereo not given) | -0.105% |  |
| CC(C)C(=O)N1CCN(CCN=CC2=C(O)CC(c3ccco3)CC2=O)CC1 (stereo not given) | -3.14% |  |
| COc1ccc(S(=O)(=O)N(C)CC(=O)Nc2ccc3c(c2)OCCO3)cc1OC | -0.767% |  |
| O=C(Oc1cc(OC(=O)c2ccccc2)c2c(c1)OC(c1ccc(OC(=O)c3ccccc3)c(OC(=O)c3ccccc3)c1)[C@@H](OC(=O)c1ccccc1)C2)c1ccccc1 (stereo not given in full) | 1.49% |  |
| CN(C)CCCCNC(=O)c1ccc(Cc2nc3ccccc3[nH]2)cc1 | -0.141% |  |
| C=C1C(=O)C23C(O)C1CCC2[C@]12COC3(O)C(O)C1C(C)(C)CC[C@H]2O (stereo not given in full) | -5.51% |  |
| CCOC(=O)C1CCN(C(=O)COc2cc(C)c(Br)c(C)c2)CC1 | -3.71% |  |
| COc1c2c(cc3occ(-c4ccc5c(c4)OCO5)c(=O)c13)OC(C)(C)C=C2 | -5.41% |  |
| CC1CC[C@@]23CCC4(C)[C@@]5(C)CCC6C(C)(C)C(O)CC[C@@]6(C)C5C=C[C@@]4(OC2=O)C3C1C (stereo not given in full) | 2.11% |  |
| N#CCCN1CCN(S(=O)(=O)c2ccc(S(=O)(=O)N3CCCC3)cc2)CC1 | 0.676% |  |
| Cc1cc(NC(=O)CCC(=O)N(c2cccc(F)c2)C(C(=O)NC2CCCC2)c2ccncc2)no1 (stereo not given) | 0.523% |  |
| Cn1c(N)c(C(=O)COC(=O)c2cc(C(F)(F)F)nc3c(C(F)(F)F)cccc23)c(=O)n(C)c1=O | 1.07% |  |
| COc1ccc(N2C(=O)C3CCCN3C2c2cc(OC)c(OC)cc2OC)cc1 (stereo not given) | -1.73% |  |
| COc1ccc(S(=O)(=O)Nc2c(C)n(C)n(-c3ccccc3)c2=O)cc1 | 0.471% |  |
| Cc1c(NC(=O)Nc2ccccc2Cl)sc(=S)n1C | -4.46% |  |
| Cc1cnc(C(=O)OCC(=O)Nc2ccc(Cl)cc2Cl)cn1 | 0.963% |  |
| C[C@@H]1O[C@@H](OC[C@H]2O[C@@H](Oc3c(-c4cccc(O)c4O)oc4cc(O)cc(O)c4c3=O)[C@H](O)[C@@H](O)[C@@H]2O)[C@H](O)[C@H](O)[C@H]1O | -1.32% |  |
| FC(F)(F)c1ccc(CN2C[C@@H]3C(c4ccccc4)C4(c5ccccc5)CC3(C4)[C@H]2c2ccccc2)cc1 (stereo not given in full) | -0.934% |  |
| CCCc1nc2c(C)cc(-c3nc4ccccc4n3C)cc2n1Cc1ccc(-c2ccccc2C(=O)O)cc1 | -5.24% |  |
| CCOc1cc(C(=S)N2CCOCC2)ccc1O | -0.0185% |  |
| Cc1cccc(-c2cc(=O)c3cc(C)ccc3o2)c1 | -5.03% |  |
